This passage reports outcome results from PubChem BioAssay AID1981 (Southern Research Specialized Biocontainment Screening …, 2009).

The campaign covered roughly 2,200 compounds. About 480 (22%) were called active. No rule for the calls is given here. A selection follows. Results with a measured potency or affinity are listed apart.

The assay can be described thus: S. Typhimurium GFP fluorescence modified counterscreen for PhoP regulon inhibitor project dose response (AID 1981). The conditions noted are these: 4 h; series mostly up to 150 µM. In general terms: Counterscreens check selectivity or assay interference.
As for `CCCCn1cnc2c(cnn2-c2ccc(F)cc2)c1=O`, the call was inactive.

Consider `CC(NC(=O)C1(C)CC1(Br)Br)C(C)(C)C` (centres undefined), for which the outcome was inactive.

Consider `Cc1ccc(C(=O)C(OC(=O)COc2ccccc2C)c2ccccc2)cc1` (centres undefined), for which the outcome was inactive.

For `Cc1ccc(C(=O)NNc2c3ccccc3nc3ccccc23)cc1`, the molecule was called inactive.

As for `O=C(NCCc1ccccc1)c1ccc2nc(-c3ccco3)c(-c3ccco3)nc2c1`, the molecule was called inactive.

With `C=CCOc1ccccc1CNCCCN1CCOCC1`, the outcome was inactive.

For the molecule `O=c1[nH]c(NCc2ccco2)nnc1Cc1ccccc1Cl`, the molecule was called inactive.

With `Nc1cc(N)cc(-c2nc3ccccc3[nH]2)c1`, the outcome was inactive.

As to `O=C(NNc1c2ccccc2nc2ccccc12)c1cccc(O)c1`, the call was inactive.

Regarding `COc1ccc(S(=O)(=O)n2nc(OC(=O)c3cccs3)cc2N)cc1`, the result was inactive.

Consider `CC(=O)C1=C(C)NC(SCSc2ccccc2)=C(C#N)C1c1cccnc1` (centres undefined), for which the molecule was called inactive.

Turning to `COC(=O)CCC(=O)Nc1ccc(Cl)c(Cl)c1`, the molecule was classed as inactive.

As for `S=C(Nc1ccc(Cl)c(Cl)c1)N1CCOCC1`, the result was inactive.

Turning to `CCC(Sc1ncccc1C(=O)OC(C)C)C(=O)N1CCOCC1` (centres undefined), the result was inactive.

Regarding `O=C(CSc1ccc2c(c1)OCCO2)NCCc1ccc(Cl)cc1Cl`, the molecule was classed as inactive.

With `CCOC(=O)/C(=C/C=C/c1ccccc1)NC(=O)c1ccccc1`, the molecule was called inactive.

In the case of `COc1ccc2[nH]c(S(=O)Cc3ncc(C)c(OC)c3C)nc2c1` (centres undefined), the result was inactive.

For `Cc1[nH]c2ccccc2c1/C=N/O`, the result was inactive.

Take `Oc1ccc(-c2n[nH]c(=S)n2-c2ccc3c(c2)OCCO3)c(O)c1`: the molecule was classed as inactive.

Consider `Cc1ccc(Nc2nc(CSc3nnc(-c4cccnc4)n3-c3ccccc3F)cs2)cc1`, for which the outcome was inactive.

In the case of `COc1ccc(OC)c(S(=O)(=O)N(C)CC(=O)N2CCc3ccccc3C2)c1`, the molecule was called inactive.

For the molecule `COc1cc(C)nc(Nc2nc(C)c(C(C)=O)s2)n1`, the call was inactive.

As to `COC(OC)c1nc(SCC(=O)Nc2cccc(Cl)c2)ncc1C(=O)O`, the molecule was called inactive.

As for `C(=C\c1ccccc1)/C=N/Nc1nc2ccccc2[nH]1`, the call was inactive.

`CN(c1cccc(Cl)c1)S(=O)(=O)c1cccc(C(=O)Nc2nc3ccccc3[nH]2)c1`: the molecule was called inactive.

For `C#CCn1cc(/C=N/Nc2nc3ccccc3[nH]2)c2ccccc21`, the molecule was called inactive.

As to `CCN(CC)c1ccc(/C=N/NC(=S)NCc2ccccc2)c(O)c1`, the call was inactive.

Regarding `CN1CCN(S(=O)(=O)c2ccc(-c3ccccc3)cc2)CC1`, the molecule was classed as inactive.

Consider `COc1ccc(C2=Nc3cccc4cccc(c34)N2)cc1`, for which the call was inactive.

Consider `Cc1ccc(CNC(=O)c2cccc(S(C)(=O)=O)c2)cc1`, for which the molecule was classed as inactive.

With `COc1ccc(-c2nnc(SCC(=O)NCc3ccco3)o2)cc1`, the call was inactive.

With `Cc1ccc(S(=O)(=O)NCCC(=O)OCn2nnc3ccccc3c2=O)cc1`, the molecule was called inactive.

Regarding `CN1/C(=C/C2CC(=O)N(c3cccc4ccccc34)C2=O)C(C)(C)c2ccccc21` (centres undefined), the molecule was called inactive.

As for `CN1/C(=C/C=N/NC(=O)c2ccc([N+](=O)[O-])cc2)C(C)(C)c2ccccc21`, the molecule was classed as inactive.

Take `COC(=O)c1cc(C#N)c(Oc2cccc(C)c2C)nc1C`: the molecule was classed as inactive.

Turning to `Cc1c(/C=C/C(=O)c2ccccc2)cnn1C`, the outcome was inactive.

As for `O=C1c2ccccc2C2=Nc3ccccc3SC(c3cccc(F)c3)C12` (centres undefined), the result was inactive.

On to `Cn1c(N)c(C(=O)COC(=O)C2CCCCC2)c(=O)n(C)c1=O`, for which the outcome was inactive.

As for `COc1ccccc1NCCC(=O)OCC(=O)NC1CCCCCC1`, the molecule was called inactive.

In the case of `O=c1c2ccccc2nc(-c2ccco2)n1-c1nccs1`, the call was inactive.

`CNc1nc(Sc2ccccc2)cc(C(F)(F)F)n1`: the outcome was inactive.

Take `CC(=O)Nc1c(C#N)c(C(C)(C)C)cn1C`: the molecule was called inactive.

`CCOC(=O)c1ccc(N2CCN(c3ccc(F)cc3)CC2)c(NC(=O)Nc2cccc(OC)c2)c1`: the outcome was inactive.

Regarding `COc1ccccc1-c1c(C#N)c(N)nc2c1CCc1ccccc1-2`, the outcome was inactive.

Take `CCOC(=O)Cc1ccc2sc(-c3ccccc3)nc2c1`: the call was inactive.

`CCOC(=O)CSc1nc2c(sc(=S)n2-c2ccccc2)c(=O)n1-c1ccc(OC)cc1OC`: the molecule was called inactive.

In the case of `Cc1ccc2cc(C(=O)O)c(C)nc2c1`, the result was inactive.

Turning to `COc1cccc(C=NCC(C)N=Cc2cccc(OC)c2O)c1O` (centres undefined), the molecule was classed as inactive.

Take `N/C(=N\OC(=O)Nc1ccc(Cl)cc1)c1ncc(C(F)(F)F)cc1Cl`: the outcome was inactive.

With `N#C/C(=C\c1ccc(F)c(F)c1)C(=O)NC1CCCCC1`, the call was inactive.

Turning to `N#CC(C#N)=c1ccc2c(c1)NC1(CCCCC1)N=2`, the call was inactive.

For the molecule `CCCCCCCSc1cc(OC)c(CCN(C)C)cc1OC`, the molecule was classed as inactive.

`CCCCn1nnnc1NCc1cc(OC)c(OC)cc1OC`: the call was inactive.

As for `COc1ccccc1NS(=O)(=O)c1cc(NC(=S)Nc2cc(C)cc(C)c2)ccc1Cl`, the result was inactive.

For the molecule `COc1ccc(CCNC(=O)c2ccc(CN3CCOCC3)cc2)cc1`, the result was inactive.

`CN(C(=S)Nc1ccc(Oc2ccccc2)cc1)c1ccc(O)cc1`: the molecule was classed as inactive.

Consider `OCCN(CCO)CC(O)Cn1c2ccccc2c2ccccc21` (centres undefined), for which the call was inactive.

Regarding `O=S(=O)(c1ccccc1)N(CC(O)Cn1c2ccccc2c2ccccc21)c1ccccc1` (centres undefined), the outcome was inactive.

With `CCOC(=O)C1CCCN(S(=O)(=O)c2ccc(Br)c(OC)c2)C1` (centres undefined), the molecule was called inactive.

Consider `Cc1cc(C)nc(N2CCCC(C(=O)Nc3ccc4nc(C)c(C)nc4c3)C2)n1` (centres undefined), for which the molecule was classed as inactive.

Consider `Nc1nnc(SCc2ccc3c(c2)OCO3)s1`, for which the result was inactive.

On to `O=C(c1cn(-c2ccccc2)nc1-c1cccnc1)N1CCCCC1`, for which the outcome was inactive.

For `Cc1cccc(-n2nc3c(c2NC(=O)c2ccco2)CSC3)c1C`, the molecule was called inactive.

Consider `O=[N+]([O-])c1nn(-c2cccc(Cl)c2)n(O)c1=NCc1cccnc1`, for which the molecule was called inactive.

For the molecule `Cc1nc(N2CCN(c3ccccc3)CC2)nc2c1C(=O)CC(C)C2` (centres undefined), the molecule was classed as inactive.

For the molecule `Cc1ccccc1NC(=S)NC1CCN(Cc2ccccc2)CC1`, the molecule was classed as inactive.

As to `CCCCC1(CCCC)C(=O)NC(=Nc2cccc(C)c2)NC1=O`, the molecule was classed as inactive.

As for `CCn1cc(C(=O)O)c(=O)c2cc(F)c(N3CCN(C(=S)NC(=O)c4ccccc4Cl)CC3)cc21`, the molecule was called inactive.

In the case of `O=C(Cn1cnc2scc(-c3ccccc3)c2c1=O)N1CCOCC1`, the result was inactive.

Regarding `Cc1ccccc1-n1nc(-c2ccc(N)cc2)cc1N`, the call was inactive.

`N#CCOC(=O)c1sccc1-n1cccc1`: the outcome was inactive.

As for `COc1ccc(/C=C(\NC(=O)/C=C/c2ccco2)C(=O)NCCc2nc3ccccc3[nH]2)cc1`, the molecule was classed as inactive.

For `S=C(NCc1cccnc1)Nc1ccc(Cl)cc1`, the molecule was classed as inactive.

As for `O=[N+]([O-])c1ccc(Sc2nc3ccccc3o2)c([N+](=O)[O-])c1`, the result was inactive.
